This is part of a sample that, as a whole, favours compounds with a hit. Of some 79,000 tested, about 15% had one in any assay. Values without a mark were called inactive. Activity calls are given as the source filed them. Cut-off read from the data, not from the text of the source: active = growth inhibition above about 70%; inactive = the rest.

Data on eight compounds can be found in PubChem BioAssay (NCI).

This assay in a line: NCI Yeast Anticancer Drug Screen. Data for the rad18 strain (AID 177). Conditions: S. cerevisiae rad18 mutant growth inhibition, hits give high values. Here is the method:
Growth inhibition of yeast strains with defined genetic alterations is measured as a screen for potential anti-cancer activity. Selected strains with alterations in DNA damage repair or cell cycle control were exposed to compounds and growth inhibition was measured relative to vehicle treated controls. The strain used in this assay is rad18

Take `COc1ccc(/C(C)=N/OC(=O)c2c(-c3ccccc3Cl)noc2C)cc1CN1CCOCC1`: the growth inhibition (at 1.2 µM) is -16%; the growth inhibition (at 3.7 µM) was -14%; the growth inhibition (at 11.0 µM) was -2%; the growth inhibition (at 33.0 µM) was 21%; the growth inhibition (at 100.0 µM) is 74% (active).
The corresponding values for `CN(N=O)N1C(=O)SCC(c2ccccc2)(c2ccccc2)C1=O` are -1%, -3%, 8%, 28% and 72% (active).
Regarding `CNC1C(OC2C(OC3C(O)C(O)C(N=C(N)N)C(O)C3N=C(N)N)OC(C)C2(O)CO)OC(CO)C(O)C1O` (stereo not given), the growth inhibition is, setting by setting: (at 1.2 µM) 1%; (at 3.7 µM) 10%; (at 11.0 µM) 5%; (at 33.0 µM) 35%; (at 100.0 µM) -12%.
The corresponding values for `O=CC=C(c1ccccc1)c1ccccc1` are 20%, 26%, 25%, 34% and 98% (active).
For the compound `CC[C@@]1(O)C(=O)OCc2c1cc1n(c2=O)Cc2cc3c(N)cccc3nc2-1`, the growth inhibition reads like this: (at 1.2 µM) -10%; (at 3.7 µM) -11%; (at 11.0 µM) -13%; (at 33.0 µM) -15%; (at 100.0 µM) -23%.
Turning to `CC(C)[N+]([O-])(CCCNc1c2ccccc2nc2cccc([N+](=O)[O-])c12)C(C)C`, the growth inhibition (at 1.2 µM) was 96% (active); the growth inhibition (at 3.7 µM) was 96% (active); the growth inhibition (at 11.0 µM) is 96% (active); the growth inhibition (at 33.0 µM) was 97% (active); the growth inhibition (at 100.0 µM) is 97% (active).
Regarding `O=C1c2ccccc2-c2nc3ccccc3nc21`, the growth inhibition is, setting by setting: (at 1.2 µM) -47%; (at 3.7 µM) -38%; (at 11.0 µM) -28%; (at 33.0 µM) 12%; (at 100.0 µM) 58%.
As for `OC1CSCCCSCCSCCCSC1`, the growth inhibition (at 1.2 µM) is -30%; the growth inhibition (at 3.7 µM) was -41%; the growth inhibition (at 11.0 µM) is -49%; the growth inhibition (at 33.0 µM) is -49%; the growth inhibition (at 100.0 µM) was -75%.
